The target in the assay is Scavenger receptor class B member 1 (Mus musculus) (UniProt Q61009). In words: inhibitors of SR-BI mediated HDL lipid uptake, dose response, ldlA[mSR-BI] cells, fluorescence, cherry pick (AID 493194).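 Further: CHO cells lacking LDL receptor and overexpressing mouse SR-BI; cellular uptake of fluorescently labeled HDL measured as cell fluorescence.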

The structures appear in SMILES notation. Entries with a potency or affinity are not part of this list. Inconclusive results are not listed. The source made the active and inactive calls.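 How the source made its calls: active means a valid curve of falling signal whose half-effect concentration is at most ten times the top tested dose; inconclusive means flat curve at 30 to 70% inhibition, or poor fit; inactive means signal rise, flat within 30%, or potency beyond limit.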

Sequence of Scavenger receptor class B member 1 (Mus musculus) (Q61009 whole entry, looked up): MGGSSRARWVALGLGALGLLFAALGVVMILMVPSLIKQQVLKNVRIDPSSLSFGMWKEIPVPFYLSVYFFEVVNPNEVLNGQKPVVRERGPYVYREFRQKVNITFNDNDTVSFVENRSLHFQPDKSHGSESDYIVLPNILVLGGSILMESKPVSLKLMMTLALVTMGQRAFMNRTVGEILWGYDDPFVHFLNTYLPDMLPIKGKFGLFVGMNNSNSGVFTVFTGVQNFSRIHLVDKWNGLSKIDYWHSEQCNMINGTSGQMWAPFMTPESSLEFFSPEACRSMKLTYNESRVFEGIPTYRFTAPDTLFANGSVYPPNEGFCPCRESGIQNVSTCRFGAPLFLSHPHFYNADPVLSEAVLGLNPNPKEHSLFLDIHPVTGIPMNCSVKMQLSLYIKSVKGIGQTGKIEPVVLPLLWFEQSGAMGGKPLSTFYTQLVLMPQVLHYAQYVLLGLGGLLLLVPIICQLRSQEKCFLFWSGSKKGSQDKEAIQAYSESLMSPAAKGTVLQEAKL

`CNc1nc(-c2ccc3c(c2)CCN3C(=O)c2ccccc2F)c(C)s1`: the result was inactive.

For the compound `CC(C)c1ccc(NC(=O)c2sccc2-n2cccc2)cc1`, the result was inactive.

For `CC[C@]12c3[nH]c4cc(-c5ccco5)ccc4c3CCN1C(=O)[C@@H](CC(=O)NCc1ccc(OC)c(OC)c1)C[C@@H]2C(=O)N1CCN(C(=O)c2ccco2)CC1`, the compound was classed as inactive.

With `CCOC(=O)c1[nH]c2c(c1C)C(=O)CC(c1ccc(F)cc1)C2` (stereo unspecified), the compound was called inactive.

In the case of `COc1ccc(OC)c(CCNC(=O)c2ccc(NC3=NC4CS(=O)(=O)CC4S3)cc2)c1` (stereo unspecified), the compound was classed as inactive.

Consider `O=C(Nc1cccc(-c2csc(Nc3ccc(Cl)cc3)n2)c1)c1cccc(C(F)(F)F)c1`, for which the outcome was inactive.

Turning to `COc1ccc(C(=O)N2CCN(c3ccc([N+](=O)[O-])c(NCCc4ccc(OC)c(OC)c4)c3)CC2)cc1`, the compound was called inactive.

Consider `CCOC(=O)N1CCC(NC(=O)c2ccc3c(c2)N(Cc2ccc(F)cc2)CCS3)CC1`, for which the compound was classed as inactive.

With `CCOC(=O)C1=CN(c2cccc(F)c2)C=C(C(=O)OCC)C1c1cc(OC)c(O)c([N+](=O)[O-])c1`, the result was inactive.

With `CCOC(=O)Nc1cccc(NC(=O)c2cc(OC)cc(OC)c2)c1`, the compound was called inactive.

On to `O=C1C2CCCN2C(=O)N1CCCN1CCN(c2ccc([N+](=O)[O-])cc2)CC1` (stereo unspecified), for which the outcome was inactive.

Consider `Cn1c(C(=O)N2CCC(C(=O)N3CCN(Cc4ccc5c(c4)OCO5)CC3)CC2)cc2sccc21`, for which the result was inactive.

On to `O=C(/C=C/c1ccco1)Nc1cccc(NC(=O)/C=C/c2ccco2)n1`, for which the compound was called inactive.

In the case of `Cc1ccc(S(=O)(=O)N2CCC(C(=O)NNC(=O)c3cccnc3)CC2)cc1`, the outcome was inactive.

Consider `CCCC(=O)N1CCc2cc(-c3nc(N)sc3C)ccc21`, for which the call was inactive.

As to `Cc1ccc(-c2cc(C(=O)Nc3sc4c(c3C(=O)NCc3ccco3)CCC4)[nH]n2)c(O)c1`, the compound was called inactive.

For the compound `O=C(NNc1c(F)c(F)cc(F)c1F)C1CCN(S(=O)(=O)c2ccccc2F)CC1`, the compound was classed as inactive.

With `CCOc1ccccc1CNC(=O)C1CCN(C(=O)c2sccc2-n2cccc2)CC1`, the compound was called inactive.

Take `COc1ccc(C2C(C#N)=C(N)N(c3ccccc3C#N)C3=C2C(=O)CCC3)cc1CN1CCCC1` (stereo unspecified): the outcome was inactive.

`O=C(Nc1ccc(-c2csc(Nc3cccc(C(F)(F)F)c3)n2)cc1)c1cccc(C(F)(F)F)c1`: the outcome was inactive.

For `CSc1nccc(-c2sc(SC)c(C#N)c2-c2ccccc2)n1`, the call was inactive.

`CCc1cc(=O)oc2c3c(cc(OCC(=O)NCc4ccco4)c12)OC(C)(C)CC3`: the result was inactive.

`CC(C)OC(=O)c1cccc(C(=O)Nc2cccc(NC(=O)c3cccc(C(=O)OC(C)C)n3)n2)n1`: the compound was called inactive.

Turning to `CCOC(=O)c1cccc(NC(=O)Nc2cc(OC)ccc2OC)c1`, the outcome was inactive.

Consider `Cc1ccc(F)cc1NC(=O)C1C2CCC(O2)C1C(=O)O` (stereo unspecified), for which the call was inactive.

Regarding `O=C(Nc1ccccc1)NC1CC2CCC(C1)N2Cc1nnnn1Cc1ccc2c(c1)OCO2` (stereo unspecified), the result was inactive.

Turning to `COc1ccc(N(CC(=O)NC2CCCC2)C(=O)Cn2nnc(-c3ccc(OC)c(OC)c3)n2)cc1`, the compound was called inactive.

For the compound `CCn1nc(C)c(CN2CCc3c([nH]c4ccccc34)C2c2ccc(F)c(OC)c2)c1C` (stereo unspecified), the compound was classed as inactive.

Take `COc1ccc(-c2nnn(CC(=O)N(CC(=O)NC3CCCC3)c3cccc(C)c3)n2)cc1OC`: the call was inactive.

Regarding `CCCc1cc(-c2[nH]ncc2-c2ccc(C(=O)OCC)o2)c(O)cc1O`, the compound was called inactive.

Regarding `O=C(N[C@@H]1C/C=C\C[C@H](CC(=O)N(CCO)Cc2ccccc2)C(=O)NC[C@@H](c2ccccc2)OC1=O)OCC1c2ccccc2-c2ccccc21`, the compound was called inactive.

As to `COc1ccc(C2/C=C\CN(S(=O)(=O)c3ccc4ccccc4c3)CC(=O)N2Cc2ccc(F)cc2)cc1` (stereo unspecified), the call was inactive.

With `O=C(Cc1cccs1)NCCSc1c(-c2ccc(Cl)cc2)[nH]c2ccccc12`, the call was inactive.

As for `CNC(=O)c1ccc(Nc2nnc(-c3ccc(O)cc3)c3ccccc23)cc1`, the outcome was inactive.

Take `CC(C)CN(C(=O)COC(=O)C12CC3CC(CC(O)(C3)C1)C2)C1CCS(=O)(=O)C1` (stereo unspecified): the outcome was inactive.

For the compound `CCOC(=O)C1=C(CNCCOc2ccc(OC)cc2)NC(=O)NC1c1ccc2c(c1)OCO2` (stereo unspecified), the compound was called inactive.

On to `COc1ccc([C@H]2CC(=O)C=C(c3cccc4c3sc3ccccc34)C2)cc1OC`, for which the compound was called inactive.

For the compound `COc1ccc(N2CCN(C(=O)c3cc(=O)[nH]c4ccccc34)CC2)cc1`, the result was inactive.

As to `Cc1ccc(CCNC(=O)C2CCN(C(=O)c3sccc3-n3cccc3)CC2)cc1`, the compound was classed as inactive.

Consider `COc1ccc(C2/C=C\CN(S(=O)(=O)c3ccc(C)cc3)CC(=O)N2Cc2ccc(F)cc2)cc1` (stereo unspecified), for which the result was inactive.

For the compound `CCOc1ccc(OCCSc2nc3ccccc3n2CC(=O)O)cc1`, the compound was classed as inactive.

For the compound `CCC(C)NC(=O)Cn1cc(S(=O)(=O)N2CCN(c3ccccc3F)CC2)c2ccccc2c1=O` (stereo unspecified), the outcome was inactive.

In the case of `CC(C(=O)NCc1ccccc1)N(Cc1ccccc1Cl)C(=O)c1snc(C(N)=O)c1N` (stereo unspecified), the compound was classed as inactive.

Turning to `CCc1cc2c(=O)c(-c3ccc4c(c3)OCCO4)coc2cc1OS(C)(=O)=O`, the compound was classed as inactive.

As to `COc1ccc([C@H]2/C=C\CN(S(=O)(=O)c3ccc4ccccc4c3)[C@@H](C)C(=O)N2Cc2ccc(F)cc2)cc1`, the compound was classed as inactive.

Turning to `COC(=O)[C@]1(CC(C)C)N[C@H](c2ccc(-c3cccc(Cl)c3)cc2)[C@@H]2C(=O)N(C)C(=O)[C@@H]21`, the call was inactive.

For the compound `COc1ccc(CCN2CC(C(=O)NCc3cc(C(C)C)no3)CCC2=O)cc1` (stereo unspecified), the result was inactive.

For `CN(C(=O)COC(=O)c1c2c(nc3ccccc13)/C(=C/c1cccc([N+](=O)[O-])c1)CCC2)C1CCS(=O)(=O)C1` (stereo unspecified), the compound was called inactive.

With `CCCC(=O)N1c2ccc(-c3csc(N)n3)cc2CC1C` (stereo unspecified), the result was inactive.

On to `CC(C)c1nnc(NC(=O)CCC(=O)N2CCN(C3c4ccccc4-c4ccccc43)CC2)s1`, for which the result was inactive.

In the case of `O=C(NC1CCCCC1)C(c1ccc2ncccc2c1)N(Cc1ccco1)C(=O)c1ccc2c(c1)OCCO2` (stereo unspecified), the result was inactive.

Take `Cc1ccc(S(=O)(=O)NCc2ccc(C(=O)NCCc3ccc(S(N)(=O)=O)cc3)cc2)cc1`: the compound was called inactive.

As for `CN(C(=O)c1ccc2c(c1)CCN2S(C)(=O)=O)c1ccccc1`, the outcome was inactive.

On to `Cc1ccc(/C=C/C(=O)Nc2sc3c(c2C#N)CCCC3)o1`, for which the outcome was inactive.

Consider `COc1cc(OC)cc(C(=O)N[C@H](C(=O)OCC(=O)c2ccc3c(c2)NC(=O)CO3)C(C)C)c1`, for which the result was inactive.

For the compound `CC(Sc1nc2cc([N+](=O)[O-])ccc2n1-c1ccc(F)cc1)C(=O)NCc1ccc2c(c1)OCO2` (stereo unspecified), the result was inactive.

On to `COc1ccc(N2C(=O)C3C(C2=O)C3(c2ccccc2)c2ccccc2)cc1` (stereo unspecified), for which the call was inactive.

Take `CCn1c(C)c(C)c2cc(C(=O)Nc3cccc(Cl)c3)ccc21`: the result was inactive.

Take `COc1ccc(N2CC(C(=O)NCCc3ccc(Cl)cc3)CC2=O)c(OC)c1` (stereo unspecified): the outcome was inactive.

As for `COc1ccc([C@H]2/C=C\CN(S(=O)(=O)c3ccc(C)cc3)[C@@H](C)C(=O)N2Cc2ccc(F)cc2)cc1`, the outcome was inactive.

On to `Cc1sc(NC(=O)CN2CCOCC2)nc1-c1ccc2c(c1)CCN2S(=O)(=O)c1ccccc1`, for which the call was inactive.

On to `COc1ccc(-c2nc(CN3CCN(c4ncnc5ccccc45)CC3)c(C)o2)c(OC)c1`, for which the outcome was inactive.

In the case of `CCOc1ccc(NC(=O)CN2CCN(CC(=O)Nc3ccc(C(=O)OC)cc3)CC2)cc1`, the result was inactive.

For `O=C(CCCC(=O)N(CC(=O)NC1CCCC1)C1CCCC1)Nc1ccccn1`, the compound was classed as inactive.

As to `COc1ccc(CCC(=O)Nc2ccc(-c3noc(-c4ccc(OC)c(OC)c4)n3)cc2)cc1`, the result was inactive.

With `O=C(NCCn1cc(SCc2ccccc2)c2ccccc21)c1c(F)cccc1F`, the compound was classed as inactive.

Consider `CC(C)C(=O)Nc1sc2c(c1-c1nc3ccccc3[nH]1)CCCC2`, for which the outcome was inactive.

Turning to `Cc1cccc(NC(=O)N2C3CCCC2CC(NC(=O)C(C)(C)C)C3)c1` (stereo unspecified), the compound was classed as inactive.

Turning to `O=C1NCCOC(=O)[C@H](Cc2ccc(F)cc2)C/C=C\C[C@@H]1CC(=O)N(CCO)Cc1ccccc1`, the outcome was inactive.

As to `COc1ccc(CCNC(=O)c2ccc3c(c2)N(Cc2ccc(F)cc2)CCS3)c(OC)c1`, the outcome was inactive.

Turning to `COc1ccc(OC)c2[nH]c(C(=O)N3CCC(C(=O)O)CC3)cc12`, the result was inactive.

Turning to `COc1ccccc1-n1cnc2cc(NCc3ccco3)ccc21`, the result was inactive.

Regarding `COc1ccc(CNC(=O)C(c2ccc(C)cc2)N(Cc2cccs2)C(=O)c2ccc3c(c2)OCCO3)cc1` (stereo unspecified), the outcome was inactive.

In the case of `Cc1cccc(N2CCN(C(=O)CN(C)S(=O)(=O)c3ccc4c(c3)CCC(=O)N4)CC2)c1C`, the compound was classed as inactive.

For `COC(=O)C1=CN(c2ccc(F)c(F)c2)C=C(C(=O)OC)C1c1ccc([N+](=O)[O-])cc1`, the outcome was inactive.

Consider `COCCCN(C(=O)c1ccco1)c1nc(-c2ccc(OC)cc2)cs1`, for which the compound was classed as inactive.
